FLuc inh – Firefly luciferase inhibition profiling of diverse chemical library using quantitative high-throughput screening; Luciferin 4-monooxygenase (Photinus pyralis), P08659; Potency, µM (titrated, usually from 115 µM), most hits filed as inhibitors; actives 2.5% (n = 76,000); purified P. pyralis luciferase, luminescence, biochemical; note: nearly all actives have a fitted effect of over 65% in size
Target sequence (P08659 whole entry, looked up): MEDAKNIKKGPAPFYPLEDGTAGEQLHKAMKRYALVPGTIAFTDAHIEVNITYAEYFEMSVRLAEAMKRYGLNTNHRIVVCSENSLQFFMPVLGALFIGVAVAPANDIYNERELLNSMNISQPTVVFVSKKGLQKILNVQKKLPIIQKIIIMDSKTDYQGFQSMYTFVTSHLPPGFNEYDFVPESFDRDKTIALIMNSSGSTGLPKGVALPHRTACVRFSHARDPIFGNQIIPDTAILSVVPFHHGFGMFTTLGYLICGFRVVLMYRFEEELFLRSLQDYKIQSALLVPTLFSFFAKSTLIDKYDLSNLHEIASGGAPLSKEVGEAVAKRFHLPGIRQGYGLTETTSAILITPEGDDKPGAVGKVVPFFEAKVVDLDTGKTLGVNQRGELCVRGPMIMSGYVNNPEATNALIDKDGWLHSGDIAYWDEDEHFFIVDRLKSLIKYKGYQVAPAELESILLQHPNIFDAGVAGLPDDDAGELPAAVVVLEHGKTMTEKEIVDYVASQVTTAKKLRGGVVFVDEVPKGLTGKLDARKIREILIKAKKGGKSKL
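Inhibitors were tested against purified firefly luciferase in a biochemical, low-substrate format (both substrates at 10uM) and luminescence measured with a CCD imager.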
HEK cytotox – Cytotoxic Profiling in HEK 293 Cell Line of Diverse Libraries Using Quantitative High-Throughput Screening; AID 1345083, 2018; HEK 293 viability, ATP luminescence (CellTiter-Glo), 48-72 h; actives 6.6% (n = 94,000); Potency, µM (highest dose often 115 µM), for the others: at the highest dose activity change, negative = cytotoxicity, hits mostly inhibitors; note: nearly all actives have a fitted effect of over 60% in size
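Cells seeded first (HEK 293, 250 cells/well), then compound added by pintool. Incubation ran 48 or 72 hr at 37 degree Celsius. CellTiter-Glo was added and luminescence imaged after 10 min at room temperature.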
GPT2 inh – Primary qHTS assay for inhibitors of Glutamate pyruvate transaminase 2 (GPT2); AID 1671188, 2021; actives 0.25% (n = 100,000); Alanine aminotransferase 2 (Homo sapiens), Q8TD30; Potency, µM (doses to about 57.7 µM), without a hit: top-dose activity change, negative = inhibition, usual class: inhibitors; Recombinant GPT2, coupled pyruvate oxidase/HRP Amplex Red fluorescence; note: nearly all actives have a fitted effect of over 60% in size
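Inhibition is scored from Amplex Red fluorescence generated when pyruvate oxidase and HRP act on pyruvate released by GPT2. Reactions contain 10ng/uL enzyme, 250uM a-KG and 2mM L-alanine and run 30 min at room temperature.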
NIH3T3 tox – Cytotoxic Profiling in NIH 3T3 Cell Line of Diverse Libraries Using Quantitative High-Throughput Screening | AID 1345082, 2018 | Potency, µM (top dose mostly 96.7 µM), for inactives: at the highest dose activity change, negative = cytotoxicity, hits mostly inhibitors | actives 4.3% (n = 94,000) | NIH 3T3 viability, CellTiter-Glo ATP luminescence, 48-72 h; note: nearly all actives have a fitted effect of over 55% in size
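Mouse fibroblast NIH 3T3 cells, 400 per well, received compound via pintool and were incubated for 48 or 72 hr prior to CellTiter-Glo ATP luminescence measurement.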
NPR1 antag – Natriuretic polypeptide receptor (hNpr1) antagonism - Primary qHTS. actives 1.6% (n = 76,000). Potency, µM (highest dose often 46.3 µM), without a hit: at the highest dose activity change, negative = inhibition, actives largely listed as inhibitors. Atrial natriuretic peptide receptor 1 (Homo sapiens), P16066. HEK293 hNpr1 GloSensor cGMP, ANP-stimulated luminescence; calls by dose curve; note: nearly all actives have a fitted effect of over 60% in size
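Compound pre-incubated 30 min at room temperature on GloSensor-loaded HEK293 cells stably carrying hNpr1 and the pGS-40F cGMP biosensor. Stimulation uses hNppA at 0.1 nM final; luminescence is taken at baseline and 20 min post-agonist.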
An asterisk follows results filed as active; [ ] = dose if it differs, or a comment. Rows were chosen to be rich in hits. Some 10% of all compounds tested hit in one or more screens of this group. Unless noted, calls come from the whole dose curve; as a rule, active = well fitted curve in the direction sought with a large enough effect; inconclusive = small, poorly fitted or top-dose-only effect, or another doubt; inactive = no such curve, though single readings can be large; an effect the other way counts as inactive or inconclusive. % is set by controls: 0 for no effect and ±100 for the full control effect; potency is the fitted concentration of half-maximal effect.

Results for CCN1c2cc(C(=O)Nc3ccc(Br)cc3)ccc2C(=O)N2CCCCCC21 (centres undefined) ?
FLuc inh: inactive; HEK cytotox: inconclusive; GPT2 inh: -6%; NIH3T3 tox: 40µM*; NPR1 antag: -12%

How did NC1CCCN(Cc2cc(F)ccc2-n2cccn2)CC1 (centres undefined) do in these assays?
FLuc inh: inactive; HEK cytotox: inconclusive; GPT2 inh: inactive; NIH3T3 tox: -25%; NPR1 antag: 1%

What do the screens show for `O=C(C1CCCC1)N1CCOC[C@H](Oc2ccc(C(F)(F)F)cn2)C1`?
FLuc inh: inactive; HEK cytotox: -18%[172 µM]; GPT2 inh: 2%[88.5 µM]; NIH3T3 tox: -14%[138 µM]; NPR1 antag: -5%[70.6 µM]

What do the screens show for `CCOc1cc(=O)n2c(c1C(=O)Nc1ccc3c(c1)OCCO3)CCCCC2`?
FLuc inh: 40µM*; HEK cytotox: -24%; GPT2 inh: 4%; NIH3T3 tox: -3%; NPR1 antag: -19%

What do the screens show for `CN(C)CCNC(=O)c1ccc(-c2ccc(N3CCCCCC3)nc2)cc1`?
FLuc inh: inconclusive; HEK cytotox: 32µM*; GPT2 inh: inactive; NIH3T3 tox: 18µM*; NPR1 antag: -2%

Results for COc1ccc(-c2noc(-c3ccc(N4CCCOCC4)nc3)n2)cc1 ?
FLuc inh: inconclusive; HEK cytotox: inconclusive; GPT2 inh: inactive; NIH3T3 tox: inconclusive; NPR1 antag: inconclusive

Results for CC1=C[C@@H](CNS(=O)(=O)c2ccccc2)[C@H](C(C)C)C[C@H]1CC(=O)NCc1ccccn1 ?
FLuc inh: inactive; HEK cytotox: -25%; GPT2 inh: -11%; NIH3T3 tox: inconclusive; NPR1 antag: -2%

Results for Cc1nn(-c2ccccc2)c2c1C(C(C)C)N(C1CN(C(=O)Cc3ccccn3)C1)C2=O (centres undefined) ?
HEK cytotox: inconclusive; NIH3T3 tox: -36%

How did CCc1nc2c(NC(=O)Nc3cccc(C(=O)OC)c3)cccn2n1 do in these assays?
FLuc inh: inconclusive; HEK cytotox: inconclusive; GPT2 inh: 3%; NIH3T3 tox: inconclusive; NPR1 antag: -4%

How did COc1ccccc1-c1ccc(CN2CCC(NC(=O)N(C)C)C2)cc1 (centres undefined) do in these assays?
HEK cytotox: inconclusive; NIH3T3 tox: -20%

What do the screens show for `Cc1nc(CC2CCN(C(=O)c3cc4c(s3)CCC(C)C4)CC2)no1` (centres undefined)?
FLuc inh: 40µM*; HEK cytotox: inconclusive; GPT2 inh: 5%; NIH3T3 tox: inconclusive; NPR1 antag: -2%

Results for COc1ccc(C(=O)N2CCC(Cc3nncn3-c3ccccc3)C2)cc1F (centres undefined) ?
HEK cytotox: inactive; GPT2 inh: 1%; NIH3T3 tox: 1%

Results for O=C(C1CCN(c2nccc(Nc3ccccc3Cl)n2)CC1)N1CCC(Cc2ccccc2)CC1 ?
HEK cytotox: 25µM*; GPT2 inh: -11%; NIH3T3 tox: inconclusive

Results for COc1ccc(NC(=O)c2c(C)nc3n2CCC(Nc2ccccc2)C3)cn1 (centres undefined) ?
FLuc inh: inactive; HEK cytotox: -34%[172 µM]; GPT2 inh: -1%[88.5 µM]; NIH3T3 tox: inconclusive; NPR1 antag: 10%[70.6 µM]

What do the screens show for `COc1ccccc1Nc1ccnc(N2CCC(NC(=O)c3ccc(Cl)cc3)CC2)n1`?
HEK cytotox: 35µM*; GPT2 inh: 1%; NIH3T3 tox: 32µM*

How did CN1c2cc(C(=O)Nc3cccc(Br)c3)ccc2C(=O)N2CCCCC21 (centres undefined) do in these assays?
FLuc inh: inconclusive; HEK cytotox: 35µM*; GPT2 inh: 4%; NIH3T3 tox: inconclusive; NPR1 antag: 0%

How did CC(C)CCNc1ncccc1C(=O)N1CCN(Cc2ccccc2)CC1 do in these assays?
GPT2 inh: 4%

What do the screens show for `COc1ccc(C(=O)N[C@H]2C[C@@H](c3nc(-c4cncnc4)no3)N(C)C2)cc1`?
FLuc inh: inconclusive; HEK cytotox: -4%[172 µM]; GPT2 inh: inactive; NIH3T3 tox: -12%[138 µM]; NPR1 antag: 3%[70.6 µM]

How did O=C(NCc1cccc(C(F)(F)F)c1)c1ccc2nnc(-c3cccc(C(F)(F)F)c3)n2c1 do in these assays?
HEK cytotox: inconclusive; GPT2 inh: -21%; NIH3T3 tox: inconclusive

How did CCOc1cc2c(cn1)NCCN(Cc1ccc3[nH]ccc3c1)C2 do in these assays?
FLuc inh: inactive; HEK cytotox: inconclusive; GPT2 inh: 4%[88.5 µM]; NIH3T3 tox: -23%[138 µM]; NPR1 antag: 3%[70.6 µM]

What do the screens show for `Fc1ccc(-c2ccc3ncc(Nc4ccc(Cl)cn4)n3n2)cc1`?
FLuc inh: inactive; HEK cytotox: 100µM*; GPT2 inh: inactive; NIH3T3 tox: 100µM*; NPR1 antag: -23%[70.6 µM]

Results for CC(=O)Nc1ccc(NC(=O)CN2C(=O)NC(c3ccc(C)cc3)C3=C2COC3=O)cc1 (centres undefined) ?
FLuc inh: inconclusive; HEK cytotox: -7%; GPT2 inh: inconclusive; NIH3T3 tox: -21%; NPR1 antag: -10%

How did CC(C)CNC(=O)C1CCc2nnc(-c3cccc(C(F)(F)F)c3)n21 (centres undefined) do in these assays?
HEK cytotox: -23%; GPT2 inh: -13%; NIH3T3 tox: -15%

Results for O=C(NC1CCCN(c2ccc3nnc(-c4ccccc4)n3n2)C1)c1ccccn1 (centres undefined) ?
HEK cytotox: 28µM*; NIH3T3 tox: inconclusive

How did Cc1ccc(C(=O)N2CCN(C(=O)c3nc4cccnc4n(C4CCCC4)c3=O)CC2)cc1 do in these assays?
HEK cytotox: inactive; GPT2 inh: inactive; NIH3T3 tox: 1%

What do the screens show for `CNC(=O)c1cccc(-c2cnc(Nc3ccc4c(c3)OCCO4)c3c2CCO3)c1`?
FLuc inh: 5.6µM*; HEK cytotox: 79µM*; GPT2 inh: inactive; NIH3T3 tox: inconclusive; NPR1 antag: inconclusive

How did Cc1cccc(CN2CCNc3cnc(Oc4ccccc4)cc3C2)c1 do in these assays?
FLuc inh: inactive; HEK cytotox: 89µM*; GPT2 inh: -8%[88.5 µM]; NIH3T3 tox: -28%[138 µM]; NPR1 antag: -14%[70.6 µM]

Results for CCCS(=O)(=O)NC[C@@H]1C=C(C)[C@H](Cc2nnc(-c3ccccc3F)o2)C[C@H]1C(C)C ?
FLuc inh: inactive; HEK cytotox: 22µM*; GPT2 inh: -13%; NIH3T3 tox: 25µM*; NPR1 antag: -14%
